Reference: PubChem BioAssay (Tox21)
Calls of active or inactive are those of the source. The call rests on the fitted dose curve; in most records, active means well fitted curve in the direction sought with a large enough effect in the repeat runs; inconclusive means weak or mixed curves; inactive means flat fitted curve, though single readings scatter.

assay: qHTS assay to test for compound auto fluorescence at 460 nm (blue) in HEK293 cell free culture (AID 720681); conditions: cell-free medium, autofluorescence 405/460 nm (blue); series mostly up to 91.3 µM; fluorescence, % of fluorescent control: at the top concentration
Excerpt: U.S. Tox21 Program National Center for Advancing Translational Sciences [NCATS] NIH Chemical Genomics Center [NCGC] U.S. Environmental Protection Agency [EPA] National Institutes of Environmental Health Sciences [NIEHS] National Toxicology Program [NTP] U.S. Food and Drug Administration [FDA] Tox21 Assay Overview: Compound auto fluorescence often interferes with screening of the compound library against various biological targets and signaling pathways. Some of these compounds may have fluorophoric properties. Such properties may interfere with the assay outputs resulting in false positives and/or negatives. To decrease such complications and ensure the compound activities are relevant in terms of biological response, the Tox21 10K compound library was screened for auto fluorescence. From the fluorophores used as reporter signals in our screening assays, the auto fluorescence equivalencies of compounds against three fluorophores have been evaluated: Triamterene, Fluorescein and Rose Bengal sodium for blue, green and red fluorescence, respectively. The fluorescence intensities were measured using Excitation/Emission wavelengths at 405/460nm, 485/535nm and 540/590nm for blue, green and red labels, respectively. This assay includes the blue fluorescence data.
Tox21 Assay Protocol Summary: 5 uL of culture medium (DMEM containing 10% FBS) per well was dispensed into black wall/clear bottom 1536-well plates using a Multidrop Combi Dispenser (ThermoFisher Scientific, Waltham, MA). After 23 nL compound or DMSO vehicle was transferred into assay plate by a pintool work station (Kalypsys, San Diego, CA), fluorescence intensities in the assay plates were measured by an Envision (PerkinElmer, Shelton, CT) plate reader using three labels for measuring blue, green and red fluorescence at […] 460, 535 and 590nm respectively.
On the % scale 0 is the no-effect control and ±100 the full control effect.

SMILES	outcome	fluorescence, % of fluorescent control
O=C(NCCN1CCOCC1)c1ccc(Cl)cc1	inactive	–
NNc1nnc(NN)c2ccccc12	–	0.379% [at 46 µM] (inactive)
COc1ccc(S(=O)(=O)N2c3ccc(Cl)cc3[C@@](O)(c3ccccc3Cl)[C@H]2C(=O)N2CCC[C@@H]2C(N)=O)cc1OC	–	0.12% [at 46 µM] (inactive)
CC(C)(C)OC(=O)c1ccc(O)cc1	–	-0.0199% (inactive)
O=C(O)C(=O)Cc1ccccc1	–	-0.175% (inactive)
Nc1ccc2cc(S(=O)(=O)O)cc(O)c2c1	–	7.13% (inactive)
C#CC(C)N(C)C(=O)Nc1ccc(Cl)cc1 (stereo not given)	–	0.0457% (inactive)
CCCCCCOC(=O)CC	–	0.0158% (inactive)
CNS(=O)(=O)CCc1ccc2[nH]cc(C3CCN(C)CC3)c2c1	–	0.0644% [at 46 µM] (inactive)
O=C(O)c1ccc(Cl)cc1Cl	–	0.0408% [at 95.7 µM] (inactive)
C=C(C)C1CCC(C)(O)CC1 (stereo not given)	–	0.0743% (inactive)
CCCCNC1CC(C)(C)NC(C)(C)C1	–	-0.0696% (inactive)
CC(C)NCC(O)COc1ccc(COCCOC(C)C)cc1 (stereo not given)	inactive	–
CCN1CCc2nc(N)oc2CC1	–	0.543% [at 46 µM] (inactive)
Nc1ccc(S(=O)(=O)Nc2ccc(Cl)nn2)cc1	inactive	–
CNC(=O)[C@H]1O[C@@H](n2cnc3c(NCc4cc(Cl)ccc4OCc4cc(C)no4)ncnc32)[C@H](O)[C@@H]1N	–	-0.377% (inactive)
CCCCCCCC/C=C\CCCCCCCC(=O)OCCCC	–	-0.0858% [at 18.6 µM] (inactive)
CC1=C(C(=O)O)N2C(=O)[C@@H](NC(=O)[C@H](N)c3ccc(O)cc3)[C@H]2SC1	–	0.558% [at 18.6 µM] (inactive)
CCCCCCCCC(=O)Cl	–	0.0241% [at 95.7 µM] (inactive)
CCOc1cc(NC(C)=O)ccc1C(=O)OC	–	-0.101% [at 46 µM] (inactive)

SMILES	outcome	fluorescence, % of fluorescent control
CCCCCCCCCC(C)=O	–	-0.032% [at 95.7 µM] (inactive)
COc1cc2c(cc1OC)[C@@H]1CC(=O)[C@@H](CC(C)C)CN1CC2	–	4.88% [at 46 µM] (inactive)
C[C@@H](O)[C@H]1C(=O)N2C(C(=O)O)=C(SCCN=CN)C[C@H]12	–	1.12% [at 18.6 µM] (inactive)
ClCCCl	–	0.0641% (inactive)
CCCCCCCCOS(=O)(=O)O	–	0.0099% (inactive)
CC(=O)N[C@@H](CCC(=O)O)C(=O)O	–	-0.0345% [at 46 µM] (inactive)
COc1ccc(Br)c(C)c1	–	-0.133% (inactive)
COC(=O)c1ccccc1C(=O)c1ccc(OCCN2CCCCC2)cc1	–	1.42% [at 46 µM] (inactive)
O=S(=O)(O)CCN1CCN(CCO)CC1	–	-0.0223% (inactive)
CC(=O)NCCCCCC(=O)O	–	-0.0402% [at 46 µM] (inactive)
CCC(C)(CCC(C)C)C(=O)O (stereo not given)	–	-0.0556% (inactive)
CCO[Si](CCCS)(OCC)OCC	–	0% (inactive)
CC(=O)c1sc(C)nc1C	–	0.0536% (inactive)
C[C@@H]1O[C@@H](O[C@@H]2[C@@H](O)[C@H](OCCc3ccc(O)c(O)c3)O[C@H](CO[C@@H]3O[C@H](CO)[C@@H](O)[C@H](O)[C@H]3O)[C@H]2OC(=O)/C=C/c2ccc(O)c(O)c2)[C@H](O)[C@H](O)[C@H]1O	–	4.56% (inactive)
CC(CN)CC(C)(C)CCN (stereo not given)	–	0.189% [at 203 µM] (inactive)
CC[C@H](C)C(=O)O[C@H]1C[C@H](O)C=C2C=C[C@H](C)[C@H](CC[C@@H](O)C[C@@H](O)CC(=O)O)[C@H]21	inactive	–
CCCCC(CC)COCCO (stereo not given)	–	0.0467% (inactive)
CC1COc2ccccc2N1 (stereo not given)	–	-0.235% (inactive)
CCCOC(OCCC)OCCC	–	-0.0388% (inactive)
CCCC(=O)C(C)=O	–	-0.0487% (inactive)
